This is an account of results in PubChem BioAssay.

Assay [1] can be described thus: inhibitors of TNFa-induced NFkB p65 translocation, primary screen, imaging, HUVEC, MLSMR starter and 10KST1 sets (AID 438;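 active means inhibition above 20% together with a positive visual image hit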;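 further: compound added about 3h40 before a 20 min TNFalpha stimulation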;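 on inhibition: signal is the nuclear over cytoplasmic p65 intensity ratio per well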). The settings on record: HUVEC TNFa-induced p65 nuclear translocation; cell count: measured here: nuclei count (cytotoxicity indicator), at 2.08 µM; inhibition: at 2 µM, stronger effect = higher value, 0% TNFa-plus-vehicle, 100% no-TNFa wells.
Assay [2] can be described thus: reduction of polyQ htt aggregates in cells – imaging, exon1htt(103Q)mCFP cells, high-content imaging, primary screen (AID 483;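 active means visual image review flags a hit and inhibition of aggregation exceeds 20%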;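 further: compound exposure lasted 3 days before fixation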;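 on nuclei count: percent of the per-plate median nuclei count of sample wells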). The following applies: exon1htt(103Q)mCFP cell line, aggregate imaging, at 2 µM; inhibition of aggregation: stronger effect = higher value; nuclei count: measured here: cell count, toxicity.
A short description of assay [3]: endothelial E-selectin expression blockers – imaging, HUVEC, immunofluorescence, MLSMR starter and 10KST1 sets, primary screen (AID 487;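 active means visually confirmed hit in the image check and inhibition above 20%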;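 on inhibition: signal is fraction of cell area covered by stained E-selectin grains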;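 on nuclei count: 100% = median nuclei count of all wells on the same plate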). The settings on record: HUVEC TNFalpha-induced E-selectin immunofluorescence imaging, at 2 µM; inhibition: stronger effect = higher value; nuclei count: measured here: cell number, toxicity.
Assay [4] addresses Voltage-gated potassium channel subunit beta-2 (Rattus norvegicus) (UniProt P62483). In words: inhibitors of rat Kvbeta2 reductase activity – biochemical, NADPH fluorescence, primary screen (AID 622;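 active means fluorescence slope higher than the sample average by over 3 SD, cut at about -0.22 in these data, passing the limit was not always enough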;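 further: slope of raw intensity against log time taken from 70 to 1610 s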). The following applies: recombinant KvBeta, 4-cyanobenzaldehyde reduction, at 10 µM, stronger effect = higher value.
Assay [5] has the same target. The assay can be described thus: enhancers of rat Kvbeta2 NADPH turnover – biochemical, NADPH fluorescence, primary screen (AID 623).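 Further: fluorescence intensity change per second fitted from 20 to 320 s.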 The following applies: Recombinant KvBeta, NADPH fluorescence decrease slope, 10 min; at 10 µM; stronger effect = lower value.
The target of assay [6] is Alpha-2C adrenergic receptor (Homo sapiens) (UniProt P18825). In words: compounds altering alpha2C-coupled GIRK flux – cell-based, HEK293 alpha2C/GIRK1/2, thallium flux, primary screen (AID 624;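 active means fluorescence slope after compound addition differing from the mean of all screened samples at 99.7% confidence, in either direction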;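 further: slope of fluorescence ratio to pre-addition baseline per second over 15 to 24 s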). The settings on record: thallium flux BTC fluorescence, at 10 µM, actives lie on both sides.
Assay [7] can be described thus: blockers of RIG-like receptor reporter activation – cell-based, Sendai virus stimulus, luciferase, 10K MLSCN set, TLR/RLR signaling modifier project, primary screen (AID 602276;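 active means inhibition at or above 50% at 10 µM; inactive means inhibition below 50%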;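 further: firefly luciferase from ISG56 promoter only with Renilla not read in this screen; 0% = Sendai virus plus DMSO and 100% = medium plus DMSO without virus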). The following applies: HEK293 RL24 IRF3 luciferase reporter, at 10 µM, stronger effect = higher value. (In a reporter assay the amount or activity of a reporter protein is the signal.)
Assay [8] is described as follows: TLR3 IRF3 reporter activation blockers – cell-based, poly I:C stimulus, luciferase, 10K MLSCN set, primary screen (AID 602277;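 active means inhibition of the reporter signal at or above 50%; inactive means inhibition below 50%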). The following applies: HEK293-TLR3 RL24 IRF3 luciferase reporter, at 10 µM, stronger effect = higher value.

The structures appear in SMILES notation. Calls of active or inactive are those of the source.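 How the source made its calls, unless noted: active means NADPH fluorescence slope more negative than the mean of all samples by about 3 SD, 99.7% confidence; inactive means the rest.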

Alpha-2C adrenergic receptor (Homo sapiens), sequence (P18825 whole entry, looked up): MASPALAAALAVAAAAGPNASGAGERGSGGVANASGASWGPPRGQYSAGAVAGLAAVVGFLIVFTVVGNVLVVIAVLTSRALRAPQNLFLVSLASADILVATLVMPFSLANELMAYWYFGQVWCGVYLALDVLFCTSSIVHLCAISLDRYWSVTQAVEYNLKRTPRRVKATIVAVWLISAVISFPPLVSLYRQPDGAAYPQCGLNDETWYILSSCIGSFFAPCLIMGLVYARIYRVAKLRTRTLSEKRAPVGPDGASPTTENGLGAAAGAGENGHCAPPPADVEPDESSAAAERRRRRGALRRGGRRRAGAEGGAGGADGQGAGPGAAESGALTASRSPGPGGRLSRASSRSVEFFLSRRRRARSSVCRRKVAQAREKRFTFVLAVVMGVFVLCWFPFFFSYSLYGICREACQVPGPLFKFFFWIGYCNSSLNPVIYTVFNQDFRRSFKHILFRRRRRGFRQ
Voltage-gated potassium channel subunit beta-2 (Rattus norvegicus), sequence (P62483 whole entry, looked up): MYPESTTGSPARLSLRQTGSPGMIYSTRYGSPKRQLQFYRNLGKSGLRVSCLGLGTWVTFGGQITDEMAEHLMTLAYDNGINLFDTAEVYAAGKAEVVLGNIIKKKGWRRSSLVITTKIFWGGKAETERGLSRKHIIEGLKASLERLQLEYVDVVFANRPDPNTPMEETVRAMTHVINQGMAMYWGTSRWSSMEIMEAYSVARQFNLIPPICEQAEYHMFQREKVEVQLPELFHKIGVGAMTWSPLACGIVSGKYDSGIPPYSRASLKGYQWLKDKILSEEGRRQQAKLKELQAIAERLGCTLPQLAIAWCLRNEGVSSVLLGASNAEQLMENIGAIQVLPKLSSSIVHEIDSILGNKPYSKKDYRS

The inhibition is the change of the read-out against control, counted positive when it falls. For the molecule `O=C(COC(=O)c1cccc(S(=O)(=O)N2CCc3ccccc32)c1)NC1CCS(=O)(=O)C1` (centres undefined), in assay [1], the cell count came to 611. In addition, the inhibition in assay [1] was 8.9% (inactive); in assay [3], -104% (inactive); in assay [7] it was 3.1% (inactive); in assay [8], 12.9% (inactive). Moreover, in assay [2], the inhibition of aggregation is -6.2% (inactive). For the same molecule, the nuclei count in assay [2] turned out to be 125%; in assay [3], 111%. Besides, the fluorescence slope in assay [4] was -0.283 (inactive). Also, the NADPH fluorescence slope in assay [5] was -7.3e-05 (inactive). Moreover, the slope in assay [6] is 0.00577 (inactive).

In the case of `O=C(Cn1ccc2ccccc2c1=O)Nc1ccc2c(c1)OCO2`, the cell count in assay [1] turned out to be 231. Besides, the inhibition in assay [1] was -1.8% (inactive); in assay [3] it was 0% (inactive); in assay [7], 0.207% (inactive); in assay [8], -4.72% (inactive). Further, the inhibition of aggregation in assay [2] is 1% (inactive). The results for the nuclei count in assay [2] and in assay [3] were 103% and 91.4%, respectively. In addition, the fluorescence slope in assay [4] is -0.602 (inactive). The NADPH fluorescence slope in assay [5] is -4.5e-05 (inactive). For the same molecule, in assay [6], the slope is 0.00747 (inactive).

For the molecule `Cc1cc(C)cc(OCC(=O)NC2=NCCS2)c1`, the cell count in assay [1] worked out at 311. Besides, the inhibition in assay [1] is -11.8% (inactive); in assay [3] it was -76% (inactive); in assay [7], -3.94% (inactive); in assay [8] it was -24% (inactive). Moreover, the inhibition of aggregation in assay [2] was 2.3% (inactive). Further, the figures for the nuclei count in assay [2] and in assay [3] were 165% and 115%, respectively. The fluorescence slope in assay [4] is -0.573 (inactive). In addition, the NADPH fluorescence slope in assay [5] was 1.2e-05 (inactive). Moreover, the slope in assay [6] is 0.00659 (inactive).

For the molecule `O=C(NCc1cccs1)C1CC(=O)N(c2ccccc2)C1` (centres undefined), the cell count in assay [1] amounted to 345. Moreover, the inhibition in assay [1] is -0.5% (inactive); in assay [3], -28.7% (inactive); in assay [7], 2.75% (inactive); in assay [8], 4.93% (inactive). Besides, the inhibition of aggregation in assay [2] was 11.8% (inactive). Further, the nuclei count in assay [2] is 98.2%; in assay [3], 84%. The fluorescence slope in assay [4] was -0.625 (inactive). Also, the NADPH fluorescence slope in assay [5] was 3.2e-06 (inactive). Moreover, in assay [6], the slope is 0.00459 (inactive).

Turning to `COc1ccc(N2CCN(Cc3nc(-c4ccc(Cl)cc4Cl)no3)CC2)cc1`, the cell count in assay [1] amounted to 596. The inhibition in assay [1] is -0.7% (inactive); in assay [3], -48.8% (inactive); in assay [7] it was 18.6% (inactive); in assay [8], 22.1% (inactive). The inhibition of aggregation in assay [2] is 4.9% (inactive). For the same molecule, the values for the nuclei count in assay [2] and in assay [3] were 106% and 122%, respectively. Also, the fluorescence slope in assay [4] was -0.421 (inactive). For the same molecule, in assay [5], the NADPH fluorescence slope was -7.7e-05 (inactive). Besides, the slope in assay [6] was 0.00526 (inactive).

On to `COc1ccc(OCCSc2nc3ccccc3n2CC(=O)O)cc1`, for which the cell count in assay [1] turned out to be 321. Further, the inhibition in assay [1] is -9.2% (inactive); in assay [3], -133% (inactive); in assay [7] it was 16.6% (inactive); in assay [8], 20.3% (inactive). For the same molecule, the inhibition of aggregation in assay [2] is -1.3% (inactive). Besides, the figures for the nuclei count in assay [2] and in assay [3] were 108% and 133%, respectively. Also, the fluorescence slope in assay [4] was -0.356 (inactive). Moreover, the NADPH fluorescence slope in assay [5] was -5.2e-05 (inactive). Besides, the slope in assay [6] is 0.00591 (inactive).

For `O=S(NCc1ccco1)C12CC3CC(CC(C3)C1)C2` (centres undefined), the cell count in assay [1] was 426. In addition, the inhibition was 12.5% (inactive) in assay [1], -2.2% (inactive) in assay [3], -5.22% (inactive) in assay [7] and 0.485% (inactive) in assay [8]. The inhibition of aggregation in assay [2] is 1.2% (inactive). In addition, the figures for the nuclei count in assay [2] and in assay [3] were 102% and 101%, respectively. Also, in assay [4], the fluorescence slope was -0.582 (inactive). In addition, the NADPH fluorescence slope in assay [5] is -2e-07 (inactive). The slope in assay [6] was 0.00485 (inactive).

With `CCCOc1ccc(OCCSc2ncccn2)cc1`, in assay [1], the cell count was 811. The inhibition in assay [1] is -13% (inactive); in assay [3], -93.3% (inactive); in assay [7], -39.4% (inactive); in assay [8] it was -92% (inactive). Further, the inhibition of aggregation in assay [2] is 24.7% (inactive). Besides, the nuclei count in assay [2] and in assay [3] was 108% throughout. The fluorescence slope in assay [4] was -0.454 (inactive). Also, the NADPH fluorescence slope in assay [5] is 2.1e-05 (inactive). In addition, the slope in assay [6] is 0.0061 (inactive).

With `COc1ccc(N2CCN(C(=O)Cc3ccc(-n4c(=O)[nH]c5ccccc5c4=O)cc3)CC2)cc1`, the cell count in assay [1] amounted to 660. For the same molecule, the inhibition is -5.8% (inactive) in assay [1], -103% (inactive) in assay [3], 7.13% (inactive) in assay [7] and -1.38% (inactive) in assay [8]. The inhibition of aggregation in assay [2] is -41.3% (inactive). Also, the nuclei count in assay [2] came to 96.7%; in assay [3] it was 103%. The fluorescence slope in assay [4] is -0.483 (inactive). For the same molecule, the NADPH fluorescence slope in assay [5] is 1.9e-05 (inactive). Moreover, the slope in assay [6] was 0.00662 (inactive).

For the molecule `Cc1cccc(C)c1NC(=O)CS(=O)CC(=O)NC1CCCc2ccccc21` (centres undefined), the cell count in assay [1] turned out to be 562. The inhibition in assay [1] is -5.5% (inactive); in assay [3], -73.7% (inactive); in assay [7] it was 12.3% (inactive); in assay [8], 20.9% (inactive). Besides, the inhibition of aggregation in assay [2] is -3.7% (inactive). Besides, the nuclei count in assay [2] was 62.2%; in assay [3], 108%. Besides, in assay [4], the fluorescence slope was -0.61 (inactive). Moreover, the NADPH fluorescence slope in assay [5] is -3e-05 (inactive). In addition, the slope in assay [6] is 0.00417 (inactive).

Turning to `CC(C)NC(=O)CSc1nc2ccccc2n1-c1ccccc1`, the cell count in assay [1] was determined as 379. Also, the inhibition in assay [1] was 2.5% (inactive); in assay [3] it was -80.1% (inactive); in assay [7] it was -22.3% (inactive); in assay [8], -5.89% (inactive). Also, the inhibition of aggregation in assay [2] is -2.9% (inactive). In addition, the nuclei count in assay [2] is 84.5%; in assay [3], 125%. Further, in assay [4], the fluorescence slope is -0.59 (inactive). In addition, the NADPH fluorescence slope in assay [5] was 9.8e-06 (inactive). The slope in assay [6] is 0.00781 (inactive).

On to `COc1ccc(C2C(C#N)=C(N)OC3=C2C(=O)CC(C)C3)c(OC)c1OC` (centres undefined), for which the cell count in assay [1] worked out at 349. Moreover, the inhibition in assay [1] is 15.6% (inactive); in assay [3] it was 11.3% (inactive); in assay [7] it was -3.81% (inactive); in assay [8] it was 19.1% (inactive). Moreover, in assay [2], the inhibition of aggregation was 5.8% (inactive). For the same molecule, the nuclei count in assay [2] is 123%; in assay [3], 102%. Besides, in assay [4], the fluorescence slope is -0.479 (inactive). Besides, the NADPH fluorescence slope in assay [5] was 2e-05 (inactive). In addition, the slope in assay [6] was 0.00381 (inactive).

On to `COCCn1nnnc1C(c1ccccc1OC)N1CCc2ccccc2C1` (centres undefined), for which the cell count in assay [1] worked out at 511. The inhibition was -3.6% (inactive) in assay [1], -89.6% (inactive) in assay [3], 16.5% (inactive) in assay [7] and 32.8% (inactive) in assay [8]. In addition, in assay [2], the inhibition of aggregation is 37.6% (inactive). The figures for the nuclei count in assay [2] and in assay [3] were 105% and 96.1%, respectively. In assay [4], the fluorescence slope is -0.322 (inactive). The NADPH fluorescence slope in assay [5] was -5e-05 (inactive). In addition, in assay [6], the slope was 0.00407 (inactive).

Consider `COc1ccccc1OCCCn1c(=O)oc2ccccc21`, for which the cell count in assay [1] amounted to 219. For the same molecule, the inhibition in assay [1] was 3.7% (inactive); in assay [3] it was -46.5% (inactive); in assay [7] it was -13.6% (inactive); in assay [8], -42.9% (inactive). Further, the inhibition of aggregation in assay [2] was 3.2% (inactive). For the same molecule, the nuclei count was found to be 91.4% in assay [2] and 94.4% in assay [3]. The fluorescence slope in assay [4] is -0.506 (inactive). The NADPH fluorescence slope in assay [5] is -4.3e-05 (inactive). The slope in assay [6] was 0.00513 (inactive).
